Compounds with a hit are over-represented: about 6.8% of the library has one in this group of screens.
Cy5 interf NS3h = Cy5 fluorescence quenchers or enhancers, artefact control for HCV NS3 helicase inhibitor project, biochemical, ChemBridge library, Cy5 readout; AID 720488, 2013; Cy5-dT15 DNA with NS3h, fluorescence interference; actives lie on both sides; signal over control mean, under 1 quenches; actives 6% (n = 16,000); fluorescence interference ratio at 100 µM;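 active = compound fluorescence over control fluorescence at most 0.8, a quencher, or at least a set upper limit, an enhancer; inactive = ratio between 0.8 and the set upper limit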
HCV NS3h FP = HCV NS3 helicase inhibitors, primary screen, biochemical, fluorescence polarization, ChemBridge library. NS3h Cy5-dT15 DNA binding. inhibition, % at 100 µM. actives 1.6% (n = 16,000);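 active = inhibition above the average over every tested compound plus 3 SD, cut at about 40% in these data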
NS3h confirm = HCV NS3 helicase inhibitors, retest, confirmation, biochemical, fluorescence polarization, ChemBridge library; AID 720485, 2013; shares compounds with HCV NS3h FP; inhibition, % at 100 µM; NS3h binding to Cy5-dT15 DNA; actives 20% (n = 240);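 active = percent inhibition of 50% or more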
SSB-DNA FP CB = E. coli SSB-DNA binding inhibitors, counter-screen for HCV NS3 helicase inhibitor project, biochemical, fluorescence polarization, selected ChemBridge compounds | actives 40% (n = 240) | inhibition, % at 100 µM | shares compounds with HCV NS3h FP | E. coli SSB binding Cy5-dT15;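 active = inhibition of at least 50%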;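 also: displacers lower Cy5 polarization so higher inhibition means more SSB displaced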
Target sequence (P0AGE0 whole entry, looked up): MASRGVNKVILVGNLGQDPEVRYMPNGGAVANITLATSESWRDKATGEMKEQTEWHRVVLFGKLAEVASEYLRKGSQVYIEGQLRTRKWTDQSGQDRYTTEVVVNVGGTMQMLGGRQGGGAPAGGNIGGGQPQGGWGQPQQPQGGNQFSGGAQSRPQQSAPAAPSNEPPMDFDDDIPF
Cy5 SSB fluor CB = Cy5 fluorescence interference with SSB-bound oligo, artefact control for HCV NS3 helicase inhibitor project, biochemical, E. coli SSB, selected ChemBridge compounds; shares compounds with HCV NS3h FP; fluorescence interference ratio at 100 µM; Cy5-dT15/E. coli SSB fluorescence interference; actives lie on both sides; actives 8% (n = 240); AID 720487, 2013;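 active = fluorescence interference ratio at or above 1.2, signal boosting, or at or below 0.8, signal quenching; inactive = ratio between 0.8 and 1.2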;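 also: ratio of compound well signal to mean negative control signal so 1 means no effect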
Cy5 fluor confirm = Cy5-DNA-NS3h complex fluorescence interference, confirmation, artefact control for HCV NS3 helicase inhibitor project, biochemical, ChemBridge library | shares compounds with HCV NS3h FP | Cy5-dT15 DNA/NS3h fluorescence interference counterscreen | fluorescence interference ratio at 100 µM, hits read low | actives 44% (n = 240);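 active = fluorescence interference ratio at or below 0.8 quencher or at or above a set limitenhancer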;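 also: ratio of compound fluorescence to mean of negative controls so 1 means no interference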
An asterisk follows results filed as active; x = no result shown.

SMILES | Cy5 interf NS3h | HCV NS3h FP | NS3h confirm | SSB-DNA FP CB | Cy5 SSB fluor CB | Cy5 fluor confirm
O=C(Nc1ccc(Br)cc1)c1nn2c(c1Cl)NC(c1ccccc1)CC2C(F)(F)F (centres undefined) | 0.98 | 14 | x | x | x | x
O=C1N=c2ccc(Br)cc2=C1c1sc(=S)n(C(Cc2ccccc2)C(=O)O)c1O (centres undefined) | 0.76* | 76* | 31 | 66* | 0.75* | 0.84
CC(=O)N1c2ccccc2CC(N2CCCCC2)c2ccccc21 (centres undefined) | 0.76* | 9 | x | x | x | x
C=CCN1C(=O)/C(=C\c2cn(Cc3ccccc3F)c3ccccc23)SC1=S | 1.1 | 12 | x | x | x | x
Cc1nc2ccccc2n1S(=O)(=O)c1ccc(Br)cc1 | 0.98 | -2 | x | x | x | x
CC(=O)c1ccc(NC(=S)NC(NC(=O)c2ccc(Cl)cc2Cl)C(Cl)(Cl)Cl)cc1 (centres undefined) | 1 | 0 | x | x | x | x
CC(Cc1ccccc1)N=C1NS(=O)(=O)c2cc([N+](=O)[O-])ccc21 (centres undefined) | 1 | 1 | x | x | x | x
Cc1ccc2[nH]c(O)c(N=NC(=O)COc3ccccc3)c2c1Br | 0.86 | 11 | x | x | x | x
O=C1NN(c2ccccc2)C(=O)/C1=C/c1ccc(Br)o1 | 1 | 94* | 52* | 107* | 0.88 | 0.79*
CC1(C)CC(=O)C=C(Nc2ccccc2C#N)C1 | 0.97 | -5 | x | x | x | x
CC(/C=C/c1ccccc1)=N/Nc1ccc([N+](=O)[O-])cc1[N+](=O)[O-] | 1 | 3 | x | x | x | x
CCN(CC)c1ccc(/C=C2\C(=O)NC(=O)N(Cc3ccccc3)C2=O)c(OC)c1 | 3* | 79* | 36 | 48 | 2.2* | 1.7*
O=C(NC(=S)Nc1cccc(Cl)c1)c1ccco1 | 0.99 | -1 | x | x | x | x
COc1cc(C=C2C(=O)N(C)C(=O)N(C)C2=O)cc(Br)c1OCc1ccccc1 | 0.98 | 32 | x | x | x | x
CN1C(=O)C(=Cc2ccc(-c3ccc(Cl)c(C(=O)O)c3)o2)C(=O)N(C)C1=O | 1.1 | 23 | x | x | x | x
CCC(=O)c1ccc(N2CCN(C(=O)c3c(F)cccc3F)CC2)c(F)c1 | 1 | 2 | x | x | x | x
O=C1NC(=O)N(c2cccc(F)c2)C(=O)/C1=C/c1ccc(OCc2cccc(C(=O)O)c2)cc1 | 1 | 41* | 13 | 39 | 0.95 | 0.75*
CCN(CC)c1ccc(/C=C2/C(=O)NC(=O)N(c3ccccc3)C2=O)cc1 | 3.2* | 86* | 30 | 26 | 1.6* | 1.8*
CCN1C(=O)/C(=C\c2ccccc2OCCOc2cccc(OC)c2)SC1=S | 1 | 7 | x | x | x | x
O=C1/C(=C\c2ccc(N3N=C(c4ccccc4)CC3c3ccccc3)cc2)SC(=S)N1C1CCS(=O)(=O)C1 (centres undefined) | 1.2* | 53* | 29 | 32 | 1 | 0.87
O=[N+]([O-])c1ccc(N2CCN(S(=O)(=O)c3ccc(Cl)cc3)CC2)cc1N1CCOCC1 | 0.95 | 16 | x | x | x | x
CCOc1ccc(NC(=S)NC(NC(=O)c2ccc(Cl)cc2Cl)C(Cl)(Cl)Cl)cc1 (centres undefined) | 1 | 6 | x | x | x | x
O=C(C1=C(O)C(=O)N(c2ncc(S(=O)(=O)c3ccc([N+](=O)[O-])cc3)s2)C1c1ccc(F)cc1)c1ccco1 (centres undefined) | 0.79* | 11 | x | x | x | x
COc1ccc(NC(=O)/C(C#N)=C\c2ccc(-c3ccc(C(=O)O)c(Cl)c3)o2)cc1 | 1.1 | 59* | 7 | 16 | 0.88 | 0.75*
N/C(=N/OC(=O)c1cccc(Br)c1)c1ccncc1 | 0.89 | 8 | x | x | x | x
SMILES | Cy5 interf NS3h | HCV NS3h FP | NS3h confirm | SSB-DNA FP CB | Cy5 SSB fluor CB | Cy5 fluor confirm
Cc1nc2ccccc2n1S(=O)(=O)c1ccc2ccccc2c1 | 0.96 | 2 | x | x | x | x
O=C(O)CN1C(=O)/C(=C\c2cccc([N+](=O)[O-])c2O)SC1=S | 1.1 | 44* | 11 | 30 | 0.89 | 0.73*
CCN1C(=O)/C(=C\c2cc(OC)ccc2OC)SC1=S | 0.76* | 9 | x | x | x | x
O=C(/C=C/c1ccccc1)NC(=S)Nc1ccc(Cl)cc1Cl | 0.89 | 29 | x | x | x | x
O=c1[nH]c2ccc(Cl)cc2c(-c2ccccc2)c1C1=NOC(c2ccccc2)C1 (centres undefined) | 0.99 | -1 | x | x | x | x
COc1ccc(N(CC(=O)Nc2ccc(C(C)C)cc2)S(=O)(=O)c2ccccc2)cc1 | 0.99 | -3 | x | x | x | x
O=C1/C(=C\c2ccc3c(c2)OCO3)SC(=S)N1c1cccc(C(F)(F)F)c1 | 1.1 | 0 | x | x | x | x
Fc1ccc(Br)cc1C1Nc2cccc3cccc(c23)N1 | 1 | 7 | x | x | x | x
O=C1c2ccccc2/C(=N\N=C/c2cccs2)C1C(=O)C(c1ccccc1)c1ccccc1 (centres undefined) | 1 | 6 | x | x | x | x
COC(=O)c1ccc(N2C(=O)c3ccccc3C2=O)cc1 | 1 | -6 | x | x | x | x
Cc1ccc(/C=C2/NC(=S)NC2=O)s1 | 1.1 | 20 | x | x | x | x
O=C(O)CCC(=O)N1N=C(c2c(-c3ccccc3)c3cc(Cl)ccc3[nH]c2=O)CC1c1cccc([N+](=O)[O-])c1 (centres undefined) | 0.99 | 27 | x | x | x | x
O=C(NCc1ccc(F)cc1)c1ccccc1I | 1 | 10 | x | x | x | x
O=C(/C=C/c1c[nH]c2ccccc12)c1ccc([N+](=O)[O-])cc1 | 0.99 | 43* | 28 | 15 | 0.95 | 0.99
Cc1ccc(CNC(=O)C(=O)NCc2ccccc2)cc1 | 1.2* | 9 | x | x | x | x
O=C(O)c1cc(-c2ccc(/C=C3/Sc4ccccc4C3=O)o2)ccc1O | 0.97 | 110* | 61* | 102* | 0.84 | 0.69*
COc1c(Cl)cc(C(=O)Nc2cccc(C(F)(F)F)c2)cc1Cl | 0.53* | 1 | x | x | x | x
O=C(O)c1cccc2c1NC(c1cccc3ccccc13)C1CC=CC21 (centres undefined) | 0.95 | 50* | 18 | 49 | 1 | 0.86
COc1cc(N2C(=O)NC(=O)/C(=C\c3cc(Br)c(O)c(OC)c3)C2=O)c(OC)cc1Cl | 1.1 | 12 | x | x | x | x
CCOc1ccc(C(=O)Nc2ccc(OC)c(Cl)c2)cc1 | 1 | 6 | x | x | x | x
COc1cc(/C=C2\SC(=S)NC2=O)cc(Br)c1OC | 0.97 | 2 | x | x | x | x
CCOc1cc(/C=C(\C#N)c2nn(CCO)c(N)c2C#N)cc(Br)c1OC | 0.99 | -18 | x | x | x | x
O=c1c2c(nc3cc(-c4cccs4)[nH]n13)CCC2 | 1 | 6 | x | x | x | x
O=C(CC1c2ccccc2Oc2ccccc21)NCCOc1ccccc1 | 0.67* | 38 | x | x | x | x
Cc1cc(C)c(/C=N\O)c(C)c1/C=N\O | 0.69* | -1 | x | x | x | x
O=C(NC(=S)Nc1ccc2oc(-c3ccc(Cl)c(Cl)c3)nc2c1)c1ccccc1 | 1.2* | 102* | 17 | 38 | 0.97 | 0.8*
CCOC(=O)c1ccc(-c2ccc(/C=C3/SC(=S)N(CC(=O)O)C3=O)o2)cc1 | 0.84 | 37 | x | x | x | x
O=C1NN(c2ccccc2)C(=O)/C1=C/c1ccc(OCc2ccccc2F)cc1 | 1 | 14 | x | x | x | x
O=C(Nc1ccc(Cl)cc1)Nc1nnc(-c2cccc(F)c2)s1 | 0.99 | 2 | x | x | x | x

Screening data: PubChem, Milwaukee Institute for Drug Discovery
